Consider 2 sequences from paper PMC7862700, “An all-to-all approach to the identification of sequence-specific readers for epigenetic DNA modifications on cytosine”.

What all share (experiment): DAPPL (digital affinity profiling via proximity ligation, sequencing); 10 mM Tris-HCl pH 7.5, 50 mM NaCl, 1 mM DTT, 4% glycerol, room temperature, 30 min; GST-TFs on glutathione beads, 16-mer random dsDNA library, 0.1% formaldehyde crosslink after washing; high values mean tight binding
What all share (conditions): protein: recombinant; tags: N-terminal GST; dsDNA, one strand shown

One test has as its target T1, FLI1 (Homo sapiens, UniProt Q01543 1-452).
T1 sequence: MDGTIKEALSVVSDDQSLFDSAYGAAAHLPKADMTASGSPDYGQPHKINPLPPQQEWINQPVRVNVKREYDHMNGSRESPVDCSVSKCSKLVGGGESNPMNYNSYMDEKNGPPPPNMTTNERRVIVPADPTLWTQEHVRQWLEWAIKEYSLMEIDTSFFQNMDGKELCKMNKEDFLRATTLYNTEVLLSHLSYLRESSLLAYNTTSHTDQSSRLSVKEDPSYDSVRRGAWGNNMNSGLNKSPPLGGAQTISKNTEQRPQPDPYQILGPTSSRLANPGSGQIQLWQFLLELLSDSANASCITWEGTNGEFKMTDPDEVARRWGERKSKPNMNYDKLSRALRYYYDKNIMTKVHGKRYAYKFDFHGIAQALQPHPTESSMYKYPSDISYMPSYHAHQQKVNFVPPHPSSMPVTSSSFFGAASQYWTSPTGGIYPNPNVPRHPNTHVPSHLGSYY
Summed up: (§1)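 Binding signal is defined as a hexamer's read frequency for one factor over its frequency for the tag-only sample. To obtain reads, GST-fused human transcription factors were expressed in yeast, captured on glutathione beads, barcoded with DNA and pooled with that sample. Pools met 200 nmole of a 16-mer random double-stranded DNA library in Tris/NaCl/DTT/glycerol buffer for 30 min at room temperature before washing, 0.1% formaldehyde crosslinking, proximity ligation (BsaI/T4 ligase, 1 h, 37 °C), PCR and Illumina NextSeq500 sequencing.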

Another test addresses T2, ELK1 (Homo sapiens, UniProt P19419 1-428).
T2 sequence: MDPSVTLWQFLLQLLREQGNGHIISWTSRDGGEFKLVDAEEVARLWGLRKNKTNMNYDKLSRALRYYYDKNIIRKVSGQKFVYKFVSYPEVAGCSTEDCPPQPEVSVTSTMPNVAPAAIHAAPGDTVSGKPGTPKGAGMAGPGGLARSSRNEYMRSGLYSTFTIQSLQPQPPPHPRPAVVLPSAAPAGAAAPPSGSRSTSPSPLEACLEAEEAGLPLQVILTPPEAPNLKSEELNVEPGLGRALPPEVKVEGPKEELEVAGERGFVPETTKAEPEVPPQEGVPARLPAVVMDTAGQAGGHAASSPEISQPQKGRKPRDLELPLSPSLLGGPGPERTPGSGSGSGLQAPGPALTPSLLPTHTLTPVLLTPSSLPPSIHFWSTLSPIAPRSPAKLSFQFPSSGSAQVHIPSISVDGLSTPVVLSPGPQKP
Summed up: as §1

Another test concerns the target T3, GABPA (Homo sapiens, UniProt Q06546 1-454).
T3 sequence: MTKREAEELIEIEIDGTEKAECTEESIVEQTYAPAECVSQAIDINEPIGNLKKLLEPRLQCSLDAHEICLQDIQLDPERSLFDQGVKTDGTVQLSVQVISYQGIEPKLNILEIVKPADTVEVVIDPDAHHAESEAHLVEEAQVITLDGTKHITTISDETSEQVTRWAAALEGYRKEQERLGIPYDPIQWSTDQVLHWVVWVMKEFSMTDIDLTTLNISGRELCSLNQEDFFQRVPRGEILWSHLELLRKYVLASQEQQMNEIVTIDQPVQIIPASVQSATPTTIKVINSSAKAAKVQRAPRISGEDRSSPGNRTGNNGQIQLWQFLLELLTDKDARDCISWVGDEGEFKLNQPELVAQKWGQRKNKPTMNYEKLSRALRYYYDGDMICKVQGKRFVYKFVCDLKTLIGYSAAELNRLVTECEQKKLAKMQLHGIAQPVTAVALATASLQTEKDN
Summed up: as §1

For a further test, the target named is T4, ERG (Homo sapiens, UniProt P11308 1-479).
T4 sequence: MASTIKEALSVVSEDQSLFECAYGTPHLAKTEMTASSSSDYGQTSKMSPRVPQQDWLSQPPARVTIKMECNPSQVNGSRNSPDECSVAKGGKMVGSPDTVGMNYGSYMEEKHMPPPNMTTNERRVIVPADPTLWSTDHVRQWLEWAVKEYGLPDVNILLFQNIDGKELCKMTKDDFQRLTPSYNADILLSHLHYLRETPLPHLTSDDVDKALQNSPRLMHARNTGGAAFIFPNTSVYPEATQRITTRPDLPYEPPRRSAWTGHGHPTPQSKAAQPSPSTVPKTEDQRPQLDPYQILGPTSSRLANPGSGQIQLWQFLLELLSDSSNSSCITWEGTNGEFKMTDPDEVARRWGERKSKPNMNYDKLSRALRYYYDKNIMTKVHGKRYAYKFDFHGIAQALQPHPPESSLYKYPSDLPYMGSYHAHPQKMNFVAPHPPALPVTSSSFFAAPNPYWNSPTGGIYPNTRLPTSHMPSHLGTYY
Summed up: as §1

Another test deals with ELF1 (Homo sapiens, UniProt P32519 1-619). Summed up:
as §1

The target in another test is T5, EHF (Homo sapiens, UniProt Q9NZC4 1-300).
T5 sequence: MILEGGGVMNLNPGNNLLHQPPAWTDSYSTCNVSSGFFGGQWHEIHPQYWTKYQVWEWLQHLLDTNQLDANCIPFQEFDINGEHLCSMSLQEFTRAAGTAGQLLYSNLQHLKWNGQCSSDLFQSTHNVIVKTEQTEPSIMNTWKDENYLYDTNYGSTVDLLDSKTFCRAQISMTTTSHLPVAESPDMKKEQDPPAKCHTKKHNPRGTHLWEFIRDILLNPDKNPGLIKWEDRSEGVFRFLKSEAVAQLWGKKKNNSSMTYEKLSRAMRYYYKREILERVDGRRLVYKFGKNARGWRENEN
Summed up: as §1

The next test concerns the target SPI1 (Homo sapiens, UniProt P17947 1-270). Summed up: as §1
The target of the next test is SPIB (Homo sapiens, UniProt Q01892 1-262). Summed up: as §1
SPIB, sequence (Q01892 whole entry): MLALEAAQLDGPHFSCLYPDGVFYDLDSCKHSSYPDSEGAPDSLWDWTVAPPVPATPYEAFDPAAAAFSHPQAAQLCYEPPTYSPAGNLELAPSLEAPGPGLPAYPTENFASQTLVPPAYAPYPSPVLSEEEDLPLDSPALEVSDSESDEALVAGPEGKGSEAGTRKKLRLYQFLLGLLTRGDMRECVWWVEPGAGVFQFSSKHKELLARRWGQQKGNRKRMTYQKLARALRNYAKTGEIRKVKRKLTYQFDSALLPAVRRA
A further test addresses T6, ELK3 (Homo sapiens, UniProt P41970 1-407).
T6 sequence: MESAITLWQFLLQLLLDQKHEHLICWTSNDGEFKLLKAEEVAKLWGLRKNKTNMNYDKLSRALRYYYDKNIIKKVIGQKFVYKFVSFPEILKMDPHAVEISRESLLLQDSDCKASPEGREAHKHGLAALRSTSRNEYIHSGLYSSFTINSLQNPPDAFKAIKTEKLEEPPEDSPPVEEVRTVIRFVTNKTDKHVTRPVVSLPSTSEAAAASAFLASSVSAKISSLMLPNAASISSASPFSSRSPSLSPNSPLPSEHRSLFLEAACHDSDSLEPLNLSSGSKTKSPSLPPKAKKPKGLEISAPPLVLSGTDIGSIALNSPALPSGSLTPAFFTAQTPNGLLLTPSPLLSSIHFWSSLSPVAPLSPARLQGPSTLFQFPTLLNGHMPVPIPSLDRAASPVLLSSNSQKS
Summed up: as §1

Another test has as its target T7, FEV (Homo sapiens, UniProt Q99581 1-238).
T7 sequence: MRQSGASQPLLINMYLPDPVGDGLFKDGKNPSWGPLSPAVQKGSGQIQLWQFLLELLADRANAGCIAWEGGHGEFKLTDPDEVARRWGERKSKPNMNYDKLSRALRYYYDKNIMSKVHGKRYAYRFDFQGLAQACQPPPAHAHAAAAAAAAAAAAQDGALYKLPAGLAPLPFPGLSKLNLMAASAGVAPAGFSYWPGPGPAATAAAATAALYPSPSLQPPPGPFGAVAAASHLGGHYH
Summed up: as §1

Another test addresses ETV5 (Homo sapiens, UniProt P41161 1-510). Summed up: as §1
A further test has as its target T8, SPIC (Homo sapiens, UniProt Q8N5J4 1-248).
T8 sequence: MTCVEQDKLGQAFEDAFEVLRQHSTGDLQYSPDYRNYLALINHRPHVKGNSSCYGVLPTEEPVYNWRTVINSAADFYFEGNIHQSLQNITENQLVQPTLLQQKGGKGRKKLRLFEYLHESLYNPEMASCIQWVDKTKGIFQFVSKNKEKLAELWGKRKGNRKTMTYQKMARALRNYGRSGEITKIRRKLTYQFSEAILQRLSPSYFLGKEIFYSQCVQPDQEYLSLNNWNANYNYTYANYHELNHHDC
Summed up:
as §1

Another test addresses ELF4 (Homo sapiens, UniProt Q99607 1-663). Summed up:
as §1

A further test deals with T9, ELK4 (Homo sapiens, UniProt P28324-2 1-405).
T9 sequence: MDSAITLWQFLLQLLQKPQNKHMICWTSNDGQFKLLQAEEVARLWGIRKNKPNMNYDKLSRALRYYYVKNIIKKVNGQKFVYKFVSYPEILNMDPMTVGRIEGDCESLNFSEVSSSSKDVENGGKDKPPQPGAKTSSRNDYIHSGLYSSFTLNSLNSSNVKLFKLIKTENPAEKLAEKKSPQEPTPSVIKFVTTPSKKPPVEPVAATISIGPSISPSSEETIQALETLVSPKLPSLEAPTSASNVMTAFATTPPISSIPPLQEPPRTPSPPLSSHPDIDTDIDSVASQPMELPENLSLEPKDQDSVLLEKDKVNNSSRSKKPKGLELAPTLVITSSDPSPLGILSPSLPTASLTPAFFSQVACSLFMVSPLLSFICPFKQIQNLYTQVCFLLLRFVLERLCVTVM
Summed up:
as §1

Another test concerns the target T10, ETV2 (Homo sapiens, UniProt O00321 1-342).
T10 sequence: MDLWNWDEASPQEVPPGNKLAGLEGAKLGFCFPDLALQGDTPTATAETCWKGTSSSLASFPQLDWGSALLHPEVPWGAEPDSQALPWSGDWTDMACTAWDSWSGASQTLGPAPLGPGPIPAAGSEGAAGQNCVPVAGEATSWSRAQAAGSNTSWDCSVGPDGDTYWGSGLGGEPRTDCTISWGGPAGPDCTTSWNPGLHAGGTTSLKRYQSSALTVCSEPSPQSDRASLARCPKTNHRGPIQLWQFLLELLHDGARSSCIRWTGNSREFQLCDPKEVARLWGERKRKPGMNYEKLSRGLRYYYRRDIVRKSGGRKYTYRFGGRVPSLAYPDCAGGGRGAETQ
Summed up:
as §1

In the next test the target is T11, ELF3 (Homo sapiens, UniProt P78545 1-371).
T11 sequence: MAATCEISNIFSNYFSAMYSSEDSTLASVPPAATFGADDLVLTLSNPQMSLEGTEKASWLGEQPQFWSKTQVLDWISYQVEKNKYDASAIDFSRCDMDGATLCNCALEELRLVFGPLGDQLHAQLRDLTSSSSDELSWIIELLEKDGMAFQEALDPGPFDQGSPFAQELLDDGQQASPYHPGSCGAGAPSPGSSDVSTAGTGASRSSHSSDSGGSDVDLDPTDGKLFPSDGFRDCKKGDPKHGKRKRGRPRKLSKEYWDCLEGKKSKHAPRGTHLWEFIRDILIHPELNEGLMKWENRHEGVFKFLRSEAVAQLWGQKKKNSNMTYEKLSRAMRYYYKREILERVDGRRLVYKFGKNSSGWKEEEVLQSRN
Summed up: as §1

The next test has as its target ETV1 (Homo sapiens, UniProt P50549 1-477). Summed up:
as §1

ELF1, sequence (P32519 whole entry): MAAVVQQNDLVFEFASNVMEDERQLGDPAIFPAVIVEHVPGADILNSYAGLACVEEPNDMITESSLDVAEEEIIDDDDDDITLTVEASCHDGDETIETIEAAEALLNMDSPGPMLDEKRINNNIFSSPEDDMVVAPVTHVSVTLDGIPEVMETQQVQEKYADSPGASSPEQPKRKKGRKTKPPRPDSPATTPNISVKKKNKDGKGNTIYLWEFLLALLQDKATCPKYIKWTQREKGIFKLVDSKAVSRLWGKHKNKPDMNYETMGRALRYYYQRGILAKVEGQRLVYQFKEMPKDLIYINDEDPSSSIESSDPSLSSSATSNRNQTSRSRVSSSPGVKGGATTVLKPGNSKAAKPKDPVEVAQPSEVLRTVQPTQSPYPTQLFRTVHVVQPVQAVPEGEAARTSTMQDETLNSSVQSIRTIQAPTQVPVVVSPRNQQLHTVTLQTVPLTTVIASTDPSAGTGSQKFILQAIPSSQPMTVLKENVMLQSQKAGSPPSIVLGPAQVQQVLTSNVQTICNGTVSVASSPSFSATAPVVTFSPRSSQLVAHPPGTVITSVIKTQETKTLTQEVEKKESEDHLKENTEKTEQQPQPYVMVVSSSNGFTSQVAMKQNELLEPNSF
ETV5, sequence (P41161 whole entry): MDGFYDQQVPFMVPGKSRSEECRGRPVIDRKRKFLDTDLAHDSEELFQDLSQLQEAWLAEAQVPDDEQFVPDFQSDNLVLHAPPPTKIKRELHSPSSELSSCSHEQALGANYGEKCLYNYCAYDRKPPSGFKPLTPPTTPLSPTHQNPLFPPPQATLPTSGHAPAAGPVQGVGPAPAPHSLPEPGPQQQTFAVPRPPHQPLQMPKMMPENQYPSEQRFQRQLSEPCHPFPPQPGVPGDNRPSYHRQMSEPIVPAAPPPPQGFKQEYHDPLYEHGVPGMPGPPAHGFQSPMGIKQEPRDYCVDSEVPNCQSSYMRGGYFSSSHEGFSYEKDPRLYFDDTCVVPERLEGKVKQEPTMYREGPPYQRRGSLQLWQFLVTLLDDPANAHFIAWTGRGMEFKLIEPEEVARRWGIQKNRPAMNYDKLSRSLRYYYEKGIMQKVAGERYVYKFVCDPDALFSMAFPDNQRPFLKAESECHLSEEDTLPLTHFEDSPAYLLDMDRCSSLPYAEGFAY
ELF4, sequence (Q99607 whole entry): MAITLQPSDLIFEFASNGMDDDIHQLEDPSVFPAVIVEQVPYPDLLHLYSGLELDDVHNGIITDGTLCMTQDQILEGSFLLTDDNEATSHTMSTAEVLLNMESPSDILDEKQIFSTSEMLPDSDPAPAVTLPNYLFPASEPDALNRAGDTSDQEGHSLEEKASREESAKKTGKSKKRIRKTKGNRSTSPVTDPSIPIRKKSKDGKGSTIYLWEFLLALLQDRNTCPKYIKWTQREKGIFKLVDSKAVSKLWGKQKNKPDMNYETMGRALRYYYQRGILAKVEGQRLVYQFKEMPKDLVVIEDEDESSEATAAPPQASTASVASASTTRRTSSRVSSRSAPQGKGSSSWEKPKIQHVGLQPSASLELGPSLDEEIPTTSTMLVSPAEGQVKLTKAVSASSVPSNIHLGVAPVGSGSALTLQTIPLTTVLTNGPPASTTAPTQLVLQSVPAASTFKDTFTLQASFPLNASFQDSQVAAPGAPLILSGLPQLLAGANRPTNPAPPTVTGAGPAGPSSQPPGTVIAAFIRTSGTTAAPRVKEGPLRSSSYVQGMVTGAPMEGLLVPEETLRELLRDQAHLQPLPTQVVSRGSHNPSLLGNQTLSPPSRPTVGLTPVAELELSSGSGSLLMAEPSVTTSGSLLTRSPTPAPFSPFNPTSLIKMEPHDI
ETV1, sequence (P50549 whole entry): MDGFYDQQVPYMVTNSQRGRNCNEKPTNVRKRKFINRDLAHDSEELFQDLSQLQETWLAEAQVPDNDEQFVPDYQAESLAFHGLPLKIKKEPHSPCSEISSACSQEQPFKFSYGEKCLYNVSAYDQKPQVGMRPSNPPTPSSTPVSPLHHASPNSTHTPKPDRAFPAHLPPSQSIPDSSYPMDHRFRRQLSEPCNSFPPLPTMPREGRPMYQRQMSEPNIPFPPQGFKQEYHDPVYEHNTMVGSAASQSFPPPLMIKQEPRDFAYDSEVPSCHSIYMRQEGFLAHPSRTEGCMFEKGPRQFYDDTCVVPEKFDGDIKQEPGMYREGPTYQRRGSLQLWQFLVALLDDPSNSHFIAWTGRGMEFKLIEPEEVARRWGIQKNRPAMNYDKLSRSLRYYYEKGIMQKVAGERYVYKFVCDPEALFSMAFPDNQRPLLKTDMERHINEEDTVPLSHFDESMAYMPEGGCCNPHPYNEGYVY

In the case of CCCCGG, the binding signal was 1.19 fold enrichment (6-mer frequency, TF over GST control) with FLI1; 1.18 fold enrichment (6-mer frequency, TF over GST control) with ELK1; 1.15 fold enrichment (6-mer frequency, TF over GST control) with GABPA; 1.3 fold enrichment (6-mer frequency, TF over GST control) in the test with ERG; 1.22 fold enrichment (6-mer frequency, TF over GST control) with ELF1; 1.24 fold enrichment (6-mer frequency, TF over GST control) with EHF. In addition, the binding signal with SPI1 was 1.16 fold enrichment (6-mer frequency, TF over GST control); with SPIB, 1.27 fold enrichment (6-mer frequency, TF over GST control); in the test with ELK3, 1.2 fold enrichment (6-mer frequency, TF over GST control); with FEV, 1.38 fold enrichment (6-mer frequency, TF over GST control); in the test with ETV5, 1.27 fold enrichment (6-mer frequency, TF over GST control); with SPIC it was 1.07 fold enrichment (6-mer frequency, TF over GST control). The binding signal in the test with ELF4 is 1.2 fold enrichment (6-mer frequency, TF over GST control); with ELK4, 1.31 fold enrichment (6-mer frequency, TF over GST control); in the test with ETV2 it was 1.24 fold enrichment (6-mer frequency, TF over GST control); with ELF3 it was 1.09 fold enrichment (6-mer frequency, TF over GST control); with ETV1, 1.29 fold enrichment (6-mer frequency, TF over GST control).

In the case of ATACGG, the binding signal in the test with FLI1 was 1.19 fold enrichment (6-mer frequency, TF over GST control); with ELK1, 1.16 fold enrichment (6-mer frequency, TF over GST control); with GABPA, 1.17 fold enrichment (6-mer frequency, TF over GST control); in the test with ERG it was 1.23 fold enrichment (6-mer frequency, TF over GST control); with ELF1 it was 1.19 fold enrichment (6-mer frequency, TF over GST control); in the test with EHF, 1.2 fold enrichment (6-mer frequency, TF over GST control). Moreover, the binding signal with SPI1 was 1.31 fold enrichment (6-mer frequency, TF over GST control); with SPIB, 1.23 fold enrichment (6-mer frequency, TF over GST control); with ELK3, 1.23 fold enrichment (6-mer frequency, TF over GST control); with FEV it was 1.16 fold enrichment (6-mer frequency, TF over GST control); with ETV5, 1.25 fold enrichment (6-mer frequency, TF over GST control); in the test with SPIC it was 1.2 fold enrichment (6-mer frequency, TF over GST control). Further, the binding signal was 1.2 fold enrichment (6-mer frequency, TF over GST control) with ELF4; 1.03 fold enrichment (6-mer frequency, TF over GST control) in the test with ELK4; 1.22 fold enrichment (6-mer frequency, TF over GST control) in the test with ETV2; 1.25 fold enrichment (6-mer frequency, TF over GST control) with ELF3; 1.21 fold enrichment (6-mer frequency, TF over GST control) in the test with ETV1.
